Screening data: PubChem, Sanford-Burnham Center for Chemical Genomics
An excerpt weighted towards active compounds, which were near 4% of everything screened.
TROY NFkB inh: TROY signaling inhibition; 360,000 tested, 0.98% active; inhibition, % at 10 µM; Q293 LMP1-TROYcd NF-kB luciferase reporter, 4 h; AID 1347056;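 active means compounds whose plate-normalised and pattern-corrected inhibition of the luciferase reporter signal at the single screening dose is 50% or more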
CF NFkB block: inhibitors of cystic fibrosis induced NF-kB; KKLEB NF-kB-GFP reporter, PAF-induced, GFP fluorescence overnight; inhibition, % at 5 µM; 360,000 tested, 0.86% active;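 active means at least 50% inhibition at 5 µM, scaled per plate between neutral and stimulator controls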;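 further: PAF is a Pseudomonas aeruginosa culture filtrate used as stimulus; plate controls were PAF-stimulated DMSO wells for no effect and unstimulated DMSO wells for full effect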
HIF-2a block: blocks HIF-2a reporter activity; inhibition, % at 18.8 µM; 360,000 tested, 0.72% active; 786-0 RCC cells HIF-2a reporter, luciferase luminescence, overnight;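 active means inhibition of the luminescence signal of 40% or more relative to plate controls, in a single-dose primary screen at 18.75 µM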
KKLEB cytotox: counter-screen for CF NF-kB inhibitors: cytotoxicity; KKLEB CF airway cells viability, ATPlite luminescence, overnight; stronger effect = lower value; cells stimulated with P. aeruginosa culture filtrate; activity change (cytotoxicity), % at 5 µM; 360,000 tested, 0.36% active; AID 602141;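 active means corrected activity change at or below -50% at 5 µM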
TWEAK Fn14 block: inhibitors of TWEAK-Fn14 interaction signaling; inhibition, % at 10 µM; 360,000 tested, 2% active; TWEAK-stimulated Fn14 reporter cells, luciferase luminescence, 8 h; in the data active means inhibition above about 50%
Peg3 promoter: reduces Peg3 promoter-driven luciferase expression in HeLa; HeLa PEG-Prom luciferase reporter, luminescence, overnight; inhibition, % at 20 µM; 360,000 tested, 1.7% active; AID 588405;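 active means inhibition of at least 50% at 20 µM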
* marks the source's active call; other numbers are inactive results; / = no result shown.

SMILES	TROY NFkB inh	CF NFkB block	HIF-2a block	KKLEB cytotox	TWEAK Fn14 block	Peg3 promoter
Cc1ccc(NC(C(=O)c2ccccc2)c2ccccc2)cc1 (stereo not drawn)	-17	4	-85	15	3	-46
COc1ccccc1CNc1nc(NCc2ccccc2)nc2ccsc12	50*	-7	9	-9	0	16
Cc1cc(C)nc(N(C#N)CC(=O)c2ccccc2)n1	-7	29	-29	10	9	-5
Fc1ccc(C2CCNCC2COc2ccc3c(c2)OCO3)cc1 (stereo not drawn)	-4	-8	11	-10	15	61*
COc1cc(C(=O)N/N=C/c2sccc2C)cc(OC)c1OC	13	52*	20	-10	17	-8
O=C(CSCC(=O)N1CCCCC1)Nc1nc(-c2ccc(Cl)s2)cs1	45	-13	-208	13	69*	-264
Cc1ccc(-c2c(C(=O)N/N=C/C3CC=CCC3)nnn2-c2nonc2N)cc1 (stereo not drawn)	-6	0	1	12	-7	-1
CC(=O)c1sc(NC(=O)CSCc2c(C)noc2C)nc1-c1ccccc1	-13	-5	16	-1	13	-1
COc1ccc(C2c3c(-c4ccccc4O)n[nH]c3C(=O)N2Cc2ccco2)cc1OC (stereo not drawn)	-6	14	25	4	-15	10
C[C@H](CO)N1C[C@H](C)[C@@H](CN(C)C(=O)Nc2ccccc2F)OCc2cnnn2CCCC1=O	-4	7	1	-13	-19	-10
CCCNC(=O)C1(C)CCN(Cc2ccc(-c3ccccc3)o2)C1 (stereo not drawn)	23	15	-19	-4	-2	-8
CCOc1cc(/C=C2\CCC/C(=C\c3cc(Cl)c(O)c(OCC)c3)C2=O)cc(Cl)c1O	61*	52*	89*	-50*	77*	81*
O=C(CN1C(=O)/C(=C/c2ccccc2)SC1=S)N1CCN(CCc2ccccn2)CC1	-10	8	30	0	-12	74*
CC(=O)[C@H]1CC[C@H]2[C@@H]3C[C@H](C)C4=CC(=O)CC[C@]4(C)[C@H]3[C@@H](O)C[C@]12C	15	57*	17	20	-26	-7
CCN(CC)C(=O)Cn1cc(C(=O)C(=O)Nc2ccc3c(c2)OCO3)c2ccccc21	-19	26	-83	-1	-23	-69
OC(CNC1CCCCCC1)COc1cccc2ccccc12 (stereo not drawn)	-13	26	10	-8	-5	92*
COCCn1c(C)cc(C(=O)COC(=O)c2ccc3ncsc3c2)c1C	-9	15	-94	-3	0	-205
CCN1CCN(c2nc(S(=O)(=O)c3ccc(C)cc3)c(Cl)s2)CC1	51*	15	-5	-2	0	5
O=C(/C=C/c1cccc([N+](=O)[O-])c1)c1ccc([N+](=O)[O-])o1	73*	97*	44*	-89*	98*	100*
CCN(CC(=O)NCc1ccc(Cl)cc1)C(=O)CN1C(=O)NC(CC)(c2ccccc2)C1=O (stereo not drawn)	-10	4	11	10	91*	8
Cc1[nH]c2c(C)cccc2c1CCNC(=O)c1ccc2c(c1[N+](=O)[O-])C(=O)c1ccccc1C2=O	-10	-7	-10	-4	20	103*
O=C1C=C(N2CCOCC2)c2cccc3cccc1c23	2	-16	-7	1	4	-20
COc1cc2c(cc1[N+](=O)[O-])-c1ccc([N+](=O)[O-])cc1C2=NO	14	-187	-38	14	21	52*
O=C(Nc1ccc(CN2CCOCC2)cc1)c1ccc(-c2ccc(Br)cc2)o1	53*	6	-28	-10	28	7
O=C1Nc2cc(C(=O)NCCN3CCCCCC3)ccc2S/C1=C\c1ccccc1	-17	19	4	-4	3	94*
SMILES	TROY NFkB inh	CF NFkB block	HIF-2a block	KKLEB cytotox	TWEAK Fn14 block	Peg3 promoter
COc1ccccc1C(=O)Nc1cccc(NC(=O)c2ccccc2OC)n1	1	12	-55	4	-16	-43
S=c1sc2c(N3CCN(Cc4ccccc4)CC3)ncnc2n1-c1ccccc1	56*	-15	9	3	58*	14
CC(CCc1ccccc1)NC(=O)COC(=O)c1ccc([N+](=O)[O-])cc1 (stereo not drawn)	-19	-21	16	0	21	-7
COc1ccc2cc3c(N)nn(C(=O)C4CCC(C(C)(C)C)CC4)c3nc2c1 (stereo not drawn)	55*	82*	23	-7	90*	45
O=c1cc(-c2ccccc2)oc2c1CCCC2	6	-4	-104	-20	-13	-41
O=C(CCCN1C(=O)/C(=C/c2ccccc2Cl)SC1=S)NNC(=O)c1cccnc1	77*	-3	84*	-6	87*	23
COCCCNC(=O)Cn1cnc(C(=O)Nc2ccc(C)c(C)c2)n1	-18	5	-74	-6	-16	-61
CC(=O)Nc1ccc(CN(C)c2c(C)nc3ccc(C(=O)N(C)Cc4ccccc4)cn23)cc1	-5	-1	9	2	-31	11
O=[N+]([O-])c1ccccc1C=NNC(=S)NN=Cc1ccccc1[N+](=O)[O-]	-49	28	-261	-30	-1	-113
Cc1ccc(S(=O)(=O)NCC(=O)OCC(=O)N(C)C2CCCCC2)cc1	-12	19	2	-14	-7	9
C=CCNC(=O)CN1C(=O)CSc2ccc(S(=O)(=O)N3CCOCC3)cc21	-4	-9	0	12	16	1
COc1ccc(C2=NS(=O)(=O)N(C)C(C(=O)NCc3ccc(F)cc3)=C2)cc1OC	13	0	16	9	-10	4
O=C1C=C(N2CCOCC2)c2ccccc2C1=O	12	85*	37	-76*	10	101*
O=C(C1=C[C@H](c2ccc(Br)cc2)C[C@H](OCCCCO)O1)N1CCN(Cc2ccccc2)CC1	-2	-29	19	-22	7	12
COc1cc(OC)cc(-c2cc3nc(C)c(CCC(=O)NC(C)CCc4ccco4)c(C)n3n2)c1 (stereo not drawn)	1	-8	39	-6	8	15
O=C(O)CCN1C(=O)/C(=C\c2cccc(Oc3ccccc3)c2)SC1=S	34	-8	72*	2	41	-27
COc1ccc(NC(=O)c2cc(-c3ccc(F)cc3OC(C)C)n[nH]2)cn1	-13	-4	-4	0	30	-5
c1ccc(-c2ccc(-c3nc(-c4ccccn4)no3)cc2)cc1	89*	-36	83*	-78*	106*	97*
CCCCCN(C(=O)CCC(=O)OCC(=O)N(C)Cc1ccc(C)cc1)c1c(N)n(CCCC)c(=O)[nH]c1=O	-4	-29	-6	10	2	6
COC(=O)c1sccc1S(=O)(=O)Nc1ccc(C(O)(C(F)(F)F)C(F)(F)F)cc1	19	-12	-28	5	5	-3
